In PubChem BioAssay (NCI):
This is part of a sample that, as a whole, favours compounds with a hit. Of some 83,000 tested, about 20% had one in any assay.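 Negative percent growth values reflect cell death: -40 means 40% of the cells present at the start died, and -100 means all died.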 Activity calls are given as the source filed them. The calls were made as follows: active = growth percent below 10; inactive = the rest.

Assays:
Experiment in all cases: NCI-60 one-dose screen, 48 h (100 = growth as untreated, 0 = no growth, -100 = all killed)
Conditions in all cases: 10 µM unless noted
T-47D breast = test system: T-47D breast
BT-549 breast = test system: BT-549 breast
MDA-MB-435 melanoma = test system: MDA-MB-435 melanoma
SW-620 colon = test system: SW-620 colon
MCF7 breast = test system: MCF7 breast
HCT-116 colon = test system: HCT-116 colon
HCC-2998 colon = test system: HCC-2998 colon
KM12 colon = test system: KM12 colon

Measured: growth

N#CCCN=Nc1c(O)[nH]c2ccc([N+](=O)[O-])cc12
inactive: T-47D breast 93.1% | BT-549 breast 107% | MDA-MB-435 melanoma 111% | SW-620 colon 99.9% | MCF7 breast 86.8% | HCT-116 colon 96.5% | HCC-2998 colon 111% | KM12 colon 101%

O=S(=O)(Nc1ccc(NS(=O)(=O)c2ccccc2)c(Cl)c1)c1ccccc1
inactive: T-47D breast 106% | BT-549 breast 105% | MDA-MB-435 melanoma 107% | SW-620 colon 99.1% | MCF7 breast 91.6% | HCT-116 colon 97.6% | HCC-2998 colon 104% | KM12 colon 104%

CN(C)S(=O)(=O)c1cccc(-c2nc3sc4c(c3c(=O)[nH]2)CCCC4)c1
inactive: BT-549 breast 31.9% | MDA-MB-435 melanoma 43.9% | SW-620 colon 13.7% | MCF7 breast 53.4% | KM12 colon 43.9%
active: T-47D breast -22.1% | HCT-116 colon -41.3% | HCC-2998 colon -50.5%

CCCOc1cc2ccccc2cc1C(=O)Nc1nc(NC)c2c(ccc3nccc32)[nH]1
active: T-47D breast -52.5% | BT-549 breast -27.4% | MDA-MB-435 melanoma -89.2% | SW-620 colon -75% | MCF7 breast -61.9% | HCT-116 colon -72.3% | HCC-2998 colon -70.5% | KM12 colon -72.2%

COc1cc2nnc3c4cccnc4[nH]c3c2cc1OC
active: SW-620 colon 9.61% | MCF7 breast 2.75% | HCT-116 colon 5.66%
inactive: T-47D breast 24.5% | BT-549 breast 72.9% | MDA-MB-435 melanoma 49.7% | HCC-2998 colon 88% | KM12 colon 32%

Cn1cc(-c2nonc2-c2cn(C)c3ccc(F)cc23)c2ccccc21
inactive: T-47D breast 37.3% | BT-549 breast 56.1% | SW-620 colon 22% | MCF7 breast 21.3% | HCT-116 colon 11.6% | HCC-2998 colon 25.9% | KM12 colon 14.7%
active: MDA-MB-435 melanoma -26%

Oc1ccccc1-c1nnc(CNc2ccc(Cl)cc2)o1
inactive: T-47D breast 30.9% | BT-549 breast 41.1% | MDA-MB-435 melanoma 33.8% | SW-620 colon 29.4% | MCF7 breast 14.2% | HCT-116 colon 42% | HCC-2998 colon 37.5% | KM12 colon 18.9%

COc1ccc(C(=O)/C=C/c2cccnc2Nc2cc(OC)c(OC)c(OC)c2)cc1
inactive: T-47D breast 44.1% | BT-549 breast 36.3% | MCF7 breast 12.9% | HCT-116 colon 13.7% | HCC-2998 colon 22.9% | KM12 colon 14%
active: MDA-MB-435 melanoma 2.91% | SW-620 colon -42.5%

Oc1cccc2ccc(N/N=C/c3cc(CN4CCOCC4)c(O)c4ncccc34)nc12
inactive: T-47D breast 26.9% | BT-549 breast 18.4% | MDA-MB-435 melanoma 23.8% | SW-620 colon 26.2% | MCF7 breast 18.6% | HCT-116 colon 23.5% | HCC-2998 colon 26.6% | KM12 colon 13.7%

Cc1ccc(-c2onc3c(=O)[nH]nc(-c4ccccc4)c23)cc1
inactive: T-47D breast 37.1% | BT-549 breast 40.5% | SW-620 colon 34.7% | MCF7 breast 24% | HCT-116 colon 25.8% | HCC-2998 colon 60.5% | KM12 colon 29.3%
active: MDA-MB-435 melanoma -34.6%

C#CC(F)(F)[C@]1(O)CC[C@H]2[C@@H]3CCC4=CC(=O)CCC4=C3[C@@H](c3ccc(C4CC4)cc3)C[C@@]21C
inactive: T-47D breast 17.5% | BT-549 breast 73.1% | MDA-MB-435 melanoma 85.1% | SW-620 colon 18.5% | MCF7 breast 36.9% | HCT-116 colon 75.8% | HCC-2998 colon 92%
active: KM12 colon 6.36%

O=C1C=CC(=O)N1c1ccc2c(c1)Cc1cc(F)ccc1-2
inactive: T-47D breast 103% | BT-549 breast 105% | MDA-MB-435 melanoma 102% | SW-620 colon 98.1% | MCF7 breast 90.2% | HCT-116 colon 94.3% | HCC-2998 colon 93.3% | KM12 colon 102%

O=C1c2ccccc2C(=O)c2c(N=Nc3[nH]c(=S)[nH]c3O)cccc21
active: MDA-MB-435 melanoma -67.7%
inactive: T-47D breast 21.8% | BT-549 breast 34.3% | SW-620 colon 18% | MCF7 breast 18.7% | HCT-116 colon 20.1% | HCC-2998 colon 29.9% | KM12 colon 17%

CC1=CC(=NN=c2cc(C)n([O-])c(C)c2)C=C(C)[N+]1=O
inactive: T-47D breast 43.9% | BT-549 breast 75.1% | MDA-MB-435 melanoma 85.9% | SW-620 colon 101% | MCF7 breast 19.3% | HCT-116 colon 83.1% | HCC-2998 colon 63.2% | KM12 colon 95.3%

O=C(NCCN1CCOCC1)Nc1ccc(-c2cc3c(Nc4ccc(Oc5cccc(C(F)(F)F)c5)c(Cl)c4)ncnc3s2)cc1
active: T-47D breast -1.15% | MDA-MB-435 melanoma 1.05% | SW-620 colon -46.8% | MCF7 breast -2.16% | HCT-116 colon -13% | HCC-2998 colon 5.37% | KM12 colon -65%
inactive: BT-549 breast 40%

O=C(N/N=C/c1ccccc1O)c1ccccc1Nc1ccnc(C(F)(F)F)c1
active: MCF7 breast 8.24%
inactive: T-47D breast 19.4% | BT-549 breast 30.1% | MDA-MB-435 melanoma 32.4% | SW-620 colon 35% | HCT-116 colon 14.4% | HCC-2998 colon 46% | KM12 colon 32.4%

CN(C)c1ccc(NC(=O)c2ccc(/C=C/C(=O)c3ncc[nH]3)cc2)cc1
inactive: T-47D breast 46.6% | BT-549 breast 63.1% | MDA-MB-435 melanoma 51.7% | SW-620 colon 21.1% | MCF7 breast 12.1% | HCT-116 colon 46.4% | HCC-2998 colon 87.9% | KM12 colon 10.2%

CC(O)CN(CC(C)O)c1ccc2c(c1)Cc1cc([N+](=O)[O-])ccc1-2 (configuration not stated)
inactive: T-47D breast 109% | BT-549 breast 101% | MDA-MB-435 melanoma 98.7% | SW-620 colon 99% | MCF7 breast 99.2% | HCT-116 colon 89.6% | HCC-2998 colon 95.1% | KM12 colon 85.3%

O=c1cc(CSc2nnc(-c3ccc(F)cc3)o2)c2ccc3ccccc3c2o1
inactive: T-47D breast 100% | BT-549 breast 111% | MDA-MB-435 melanoma 106% | SW-620 colon 94.5% | MCF7 breast 93.5% | HCT-116 colon 93.2% | HCC-2998 colon 95.4% | KM12 colon 100%

CC(=O)c1cc2c(N)c(C(=O)Nc3ccccc3)sc2nc1C
active: MDA-MB-435 melanoma -29.3%
inactive: T-47D breast 99.5% | BT-549 breast 67.3% | SW-620 colon 69.4% | MCF7 breast 59.8% | HCT-116 colon 102% | HCC-2998 colon 79.4% | KM12 colon 75.1%

COc1cc(C)c(C2C(C#N)=C(N)Oc3n[nH]c(-c4cccs4)c32)cc1C(C)C (configuration not stated)
inactive: T-47D breast 84.4% | BT-549 breast 102% | MDA-MB-435 melanoma 105% | SW-620 colon 101% | MCF7 breast 91.5% | HCT-116 colon 103% | HCC-2998 colon 93.5% | KM12 colon 98.6%

O=C1c2ccccc2OC=C(c2ccccc2)N1CCCCNc1ccc(S(=O)(=O)Nc2ncccn2)cc1
inactive: T-47D breast 88.8% | BT-549 breast 100% | MDA-MB-435 melanoma 105% | SW-620 colon 99.3% | MCF7 breast 93.7% | HCT-116 colon 96.1% | HCC-2998 colon 111% | KM12 colon 97.5%

Cc1cc(N2CCOCC2)nc(NCc2cc(Nc3ccnc4cc(Cl)ccc34)ccc2F)n1
active: T-47D breast -34.9% | BT-549 breast -37.7% | MDA-MB-435 melanoma -79.5% | SW-620 colon -69.9% | MCF7 breast -55.9% | HCT-116 colon -78.4% | HCC-2998 colon -69% | KM12 colon -61.9%

O=C1/C(=C/c2ccc(Cl)cc2)SC(=S)N1CCc1ccc(O)cc1
inactive: T-47D breast 54.2% | BT-549 breast 101% | MDA-MB-435 melanoma 92.9% | SW-620 colon 101% | MCF7 breast 114% | HCT-116 colon 102% | HCC-2998 colon 107% | KM12 colon 93.6%

C=C(C)[C@@H]1CC[C@]2(C(N)=O)CC[C@]3(C)[C@H](CC[C@@H]4[C@@]5(C)C/C(=C/c6ccco6)C(=O)C(C)(C)[C@@H]5CC[C@]43C)[C@@H]12
inactive: T-47D breast 80% | BT-549 breast 108% | MDA-MB-435 melanoma 98% | SW-620 colon 105% | MCF7 breast 79.8% | HCT-116 colon 83.3% | HCC-2998 colon 117% | KM12 colon 97.6%

O=C1OC(c2ccccc2)C(O)=C1c1ccccc1 (configuration not stated)
inactive: T-47D breast 111% | BT-549 breast 111% | MDA-MB-435 melanoma 105% | SW-620 colon 110% | MCF7 breast 95.4% | HCT-116 colon 107% | HCC-2998 colon 127% | KM12 colon 95.7%

CN1CCN(Cc2ccc(NC(=O)c3cncc(C#Cc4cncn5ccnc45)c3)cc2C(F)(F)F)CC1
active: HCT-116 colon 7.73%
inactive: T-47D breast 98.9% | BT-549 breast 60.8% | MDA-MB-435 melanoma 36.2% | SW-620 colon 32.2% | MCF7 breast 55.9% | HCC-2998 colon 47.6% | KM12 colon 19.7%

CCN(CC)c1ccc(/C=N\NC(=O)/C=C/C=C/c2ccc3c(c2)OCO3)c(O)c1
inactive: T-47D breast 26.3% | BT-549 breast 51.8% | MDA-MB-435 melanoma 48.9% | SW-620 colon 32.3% | MCF7 breast 19.5% | HCC-2998 colon 54% | KM12 colon 30.2%
active: HCT-116 colon 7.86%

O=C(COc1ccc(-c2nc3cc(Cl)c(Cl)cc3[nH]2)cc1)N=Nc1c(O)[nH]c2ccccc12
active: T-47D breast -37.9% | SW-620 colon -32.3% | MCF7 breast -49.7% | HCC-2998 colon -3.87% | KM12 colon -38.8%
inactive: BT-549 breast 64.7% | MDA-MB-435 melanoma 25.6% | HCT-116 colon 16.2%
